The text below walks through data of article PMC9574860, “Chemical Toolkit for PARK7: Potent, Selective, and High-Throughput” (Journal of Medicinal Chemistry, 2022).

In all, about 7,900 compounds went through this assay and about 400 (5.1%) showed an effect of 50% or more. What follows is part of a selection rich in strong results, with near analogues and random picks from the rest.

Chain of Parkinson's disease protein 7 (PARK7/DJ1) (Q99497 whole entry, looked up, the tested form may be a part): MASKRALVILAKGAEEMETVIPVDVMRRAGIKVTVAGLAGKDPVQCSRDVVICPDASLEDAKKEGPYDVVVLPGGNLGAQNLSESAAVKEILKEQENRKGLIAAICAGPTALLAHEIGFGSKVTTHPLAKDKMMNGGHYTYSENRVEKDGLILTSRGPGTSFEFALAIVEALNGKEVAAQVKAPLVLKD

The experiment has as its target Parkinson's disease protein 7 (PARK7/DJ1) (human, UniProt Q99497). In words: primary screen, percent inhibition; read as competition with a fluorescent probe by fluorescence polarization; higher = more effect of the substance. The conditions noted are these: 100 µM. The method in brief:
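Covalent fragments at 100 μM final were incubated 2 h with 0.2 μM PARK7, then 20 nM probe JYQ-107 added for a further 2 h. Fluorescence polarization read at 480/520 nm; relative FP loss versus reference controls gave remaining enzyme activity.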
For `N#Cc1cnc(OCC(F)(F)F)cn1`, the Inhibition % came out at 4.9%. `CC(C)Cn1c(S)nc2ncccc2c1=O`: the Inhibition % came to 6.75%. The result for `C=CC(=O)NC1(C2CC2)CCOCC1` reads 7.04%; that for `Cc1ccc(S(=O)(=O)F)cc1`, 2.62%. The result for `O=C(CCl)Nc1ccc(OC(F)(F)F)cc1` reads 86%; that for `Cc1nc(C=CC(=O)N2CCc3sccc3C2)cs1`, 4.01%; that for `O=C(c1cccs1)N1CCOC(CS(=O)(=O)F)C1` (stereo not shown), 14.7%. The result for `CCC1(CNS(=O)(=O)C=Cc2ccccc2)CCOCC1` reads 6.07%. Turning to `Cn1nncc1C(=O)CCl`, the Inhibition % is on record as 82.2%. The result for `N#Cc1nccnc1N1CCC(C(F)(F)F)CC1` reads 2.52%; that for `CN(C)C(=O)c1ccc(NC(=O)CCl)cc1`, 44.1%; that for `C=CC(=O)NCC1CCC(F)(F)CC1`, 5.38%. The result for `O=C(CCl)Nc1ccc(Cl)cc1F` reads 49.7%; that for `Cl.O=S(=O)(F)CC1CCCNC1` (stereo not shown), 7.49%.

With `Cc1nc(C2CC2)nc(S)c1C#N`, the Inhibition % is 2.7%. Regarding `CC(C)N1CCOC(CCl)C1` (stereo not shown), the Inhibition % is 5.12%.

In the case of `C=CC(=O)N(C)CC(=O)Nc1csc(C)n1`, the Inhibition % amounted to 7.47%. As for `O=S(=O)(F)CCCS(=O)(=O)Nc1ccc(F)cn1`, the figure is 77.2%. Turning to `CC(C)Cn1c(N)c(C(=O)CCl)c(=O)n(C)c1=O`, the Inhibition % was found to be 6.06%.

Regarding `Cn1cc(C(=O)CCl)cc1C(N)=O`, the Inhibition % came to 0.329%. In the case of `O=C(CSC(F)(F)F)Nc1cccc(S(=O)(=O)F)c1`, the Inhibition % was 99.8%. Turning to `C=CC(=O)N1CC(S(=O)(=O)c2ccccc2F)C1`, the Inhibition % was determined as 5.39%. For `Cc1cc(CNC(=O)CCl)ccc1F`, the Inhibition % is reported as 18%. As for `C=CC(=O)NCC1CCSC1` (stereo not shown), the figure is 5.45%; as for `C=CC(=O)N1CCOCC1CC(F)F` (stereo not shown), 17%.

As for `C=CC(=O)NCC1CCC=CO1` (stereo not shown), the Inhibition % came out at 6.04%. As for `N#CSc1ccc(NC(=O)CCl)c(Cl)c1`, the figure is 55.8%. As to `CCn1ncnc1NS(=O)(=O)c1cccc(S(=O)(=O)F)c1`, the Inhibition % is 99%. As for `CCOC(=O)C1CCCN(C(=O)CCl)C1` (stereo not shown), the figure is 74.4%; as for `Cn1ncc(C(F)(F)F)c1B1OC(C)(C)C(C)(C)O1`, 8.08%; as for `Sc1ncccc1Cl`, 2.79%. As for `O=C(CCl)Nc1ccc(NC(=O)c2cccs2)cc1`, the figure is 28%; as for `CC(=O)N1CCN(C(=O)C=Cc2c(C)nn(C)c2Cl)CC1`, 8.55%.

`N#Cc1ncn(CC(=O)N2CCc3sccc3C2)n1`: the Inhibition % amounted to 10.8%. Consider `Cc1cc(=O)oc2cc(OCC3CO3)ccc12` (stereo not shown), for which the Inhibition % worked out at 7.44%. As for `O=C1NC(=O)C(CCS)N1` (stereo not shown), the figure is 26.8%. For the compound `CN(CC1CCCCC1)C(=O)CCl`, the Inhibition % came to 50%. In the case of `Cc1csc(C(C#N)=Cc2cccc3c2OCCCO3)n1`, the Inhibition % came to 1.3%. As for `CCN(Cc1ccc(C#N)cc1F)C(=O)CCl`, the figure is 16.8%. The result for `C=CC(=O)Nc1nc2c(s1)COCC2` reads 6.4%; that for `CC1(C)OC1c1ccccc1` (stereo not shown), 13.4%; that for `Cl.O=C(CCl)N1CCN(Cc2cccs2)CC1`, 3.64%. As for `O=C(N[C@H]1CC[C@@H](CS(=O)(=O)F)C1)C1CCOCC1` (racemic), the figure is 77.4%; as for `CC1(C)OB(c2cc(CN3CCCC3)ccc2F)OC1(C)C`, 3.85%; as for `O=S(=O)(F)c1ccc2c(c1)NCC2`, 26.6%. As for `O=c1onc(-c2ccccc2)n1Cc1ccncc1`, the Inhibition % is 1.3%.

`COc1ccc(C(C)(C)C)cc1NC(=O)CCl`: the Inhibition % is 10.8%. As for `O=C(CN1CCSC1=O)Nc1ccc(Cl)c(Cl)c1`, the figure is 0.617%; as for `N#Cc1ccc(C(=O)O)[nH]1`, 7.43%.

Turning to `O=S(=O)(F)c1ccc2ccccc2n1`, the Inhibition % was 69.3%. As for `CS(=O)(=O)Nc1ccc(C(=O)CCl)cc1`, the figure is 75.1%; as for `O=C(c1cccs1)N1CCCCC1CCS(=O)(=O)F` (stereo not shown), 84.1%. Regarding `COc1ccccc1C(C)N(C)C(=O)CCl` (stereo not shown), the Inhibition % is on record as 31.5%. The result for `N#CC(=Cc1cccs1)C(N)=O` reads 10.8%. The result for `CCc1nc(C#N)cc(NC2CSC2)n1` reads -3.02%; that for `O=C1OCCC1Sc1nnc(C2CCCCC2)o1` (stereo not shown), 66.7%.

For `COc1ccc(C(=O)CCl)cc1F`, the Inhibition % is recorded as 91.7%.

As for `CC1(C)OB(CC2CC3(CCOCC3)C2)OC1(C)C`, the Inhibition % stood at 3.09%. The result for `CCOC1CC(c2nc(-c3cccc(B(O)O)c3)no2)C1` (stereo not shown) reads -4.81%. The result for `C=CC(=O)N1CCC(S(=O)(=O)NC(C)C)C1` (stereo not shown) reads 7.14%; that for `O=C(O)c1ccnc(S)c1`, 11.8%; that for `O=C(CCl)NCCc1cccs1`, 31.1%.

As to `Cc1cc(I)ccc1NC(=O)CCl`, the Inhibition % is on record as 7.36%. With `CS(=O)(=O)OC1CCOC(c2ccncc2)C1` (stereo not shown), the Inhibition % was 7.05%.

As for `O=C(CCCl)Nc1ccccc1F`, the Inhibition % is 6.72%.

Regarding `O=c1[nH]nc(-c2cccs2)o1`, the Inhibition % came to 12.1%. In the case of `Cn1ccc(C(=O)CCl)c1`, the Inhibition % came to 49%. `O=C(CCl)Nc1ccc2c(c1)C(=O)c1ccccc1C2=O`: the Inhibition % was found to be 2.08%.

With `C=CC(=O)N(CC)C1CCS(=O)(=O)C1` (stereo not shown), the Inhibition % was -4.06%. The result for `O=S(=O)(F)c1ccccc1O` reads 9.92%; that for `Cc1nc(C(C)C)oc1Cn1ccnc1C#N`, 8.62%; that for `O=C1OCCC1Sc1ncnc2sccc12` (stereo not shown), 6.21%.

Consider `FC(F)(F)c1cccc(C2CO2)c1` (stereo not shown), for which the Inhibition % was determined as 2.09%. As for `C=CC(=O)NCC1CC(C)OC(C)C1` (stereo not shown), the figure is 11.1%. For `Cc1nn(C)c(Cl)c1Cn1c(-c2ccccc2)noc1=O`, the Inhibition % amounted to 3.8%. As to `Cc1cc(C)nc(S(=O)(=O)F)n1`, the Inhibition % was found to be 55.9%. Regarding `Cc1cc(S(N)(=O)=O)cc(NC(=O)CCl)c1C`, the Inhibition % came to 2.37%. Turning to `COc1ccc(CN(C)C(=O)CCl)cc1F`, the Inhibition % was determined as 58.3%.

Regarding `N#CCCN(C(=O)CCl)c1ccccc1F`, the Inhibition % is 33.7%. As for `C=CC(=O)N1CC(C)(C)C1c1cccs1` (stereo not shown), the figure is 8.35%; as for `O=C(CCl)NC(=O)Nc1ccccc1F`, -2.13%; as for `C#Cc1ccc(S(=O)(=O)F)cc1`, 14.4%.

For `C=CC(=O)NC1CCCN(c2cccnc2)C1=O` (stereo not shown), the Inhibition % was 15.4%. For `CC(C)(C)OC(=O)N[C@@H]1CC[C@H](CS(=O)(=O)F)C1` (racemic), the Inhibition % is 87.2%. The result for `O=C(CCl)Nc1ccc(N2CCCC2=O)cc1` reads 9.28%; that for `Cc1nc(C#N)c(N)nc1Cl`, 10.2%; that for `N#CC(=Cc1ccccc1OCC(F)(F)F)C(N)=O`, 22.7%. Consider `CC(C)(C)OC(=O)N1CCC(B2OC(C)(C)C(C)(C)O2)C1` (stereo not shown), for which the Inhibition % is listed as 1.29%. On to `O=C(CCCl)Nc1cccc(Cl)c1`, for which the Inhibition % was -0.704%. The result for `COc1ccc(NS(=O)(=O)C=Cc2ccccc2)cn1` reads 59.9%; that for `Cn1ncnc1NS(=O)(=O)c1ccc(S(=O)(=O)F)cc1`, 5.71%; that for `C=CC(=O)NCc1nc2c(s1)COCC2`, 5.36%. The result for `Cc1cc(C(=O)Cn2cnc(C#N)n2)c(C)n1C(C)C` reads 11.7%; that for `N#Cc1ccc2cc(N)ccc2n1`, 101%; that for `C=CC(=O)NC1COCc2ccccc21` (stereo not shown), 9.84%.

`O=C(CCl)Nc1ccc(N2CCCCCC2)cc1`: the Inhibition % is listed as 99.5%. The result for `CCC(C)c1ccc(NC(=O)CCl)cc1` (stereo not shown) reads 99.1%; that for `C=CC(=O)Nc1ccc2c(c1)CCCO2`, 7.61%. Regarding `C=CS(=O)(=O)c1ccccc1`, the Inhibition % came out at 9.43%. The result for `O=C(CCl)NCc1ccc(N2CCCC2)cc1` reads 0.611%; that for `Cc1ccc(N)cc1S(=O)(=O)F`, 95.9%.

For the compound `C=CC(=O)N(C1CC1)C1CCS(=O)(=O)C1` (stereo not shown), the Inhibition % was 10.3%. The result for `O=C(CCl)NCc1ccc(-c2ccc(Cl)cc2)o1` reads 18.1%. The result for `C=CC(=O)NC1CCN(C2CCOC2)CC1` (stereo not shown) reads 22%; that for `O=C(CCl)Nc1ccc(S(=O)(=O)N2CCOCC2)cc1`, 87.4%; that for `O=C1Cc2cc(C(=O)CCl)ccc2N1`, 81.4%. As for `Cc1cc(C(=O)Cn2cnc(C#N)n2)c(C)[nH]1`, the figure is 7.96%.

As for `Cc1ccc(C(=O)CCl)cc1`, the Inhibition % amounted to 32.3%. The result for `CC(c1ccc(F)cc1)N(C)C(=O)CCl` (stereo not shown) reads 96.3%. The result for `CC(C)(C)C(=O)NNS(=O)(=O)c1ccc(S(=O)(=O)F)cc1` reads 6.55%; that for `CC(C)c1ccc(C(C)NC(=O)CCl)cc1` (stereo not shown), 6.77%. The result for `C=CC(=O)N1CCC2(CCSCC2)CC1` reads 5.26%; that for `CCC1CN(C(=O)CCl)CCO1` (stereo not shown), 33.6%. For the compound `O=C(CCl)Nc1ccc(S(=O)(=O)N2CCCC2)cc1`, the Inhibition % is 85.4%. The result for `Cc1ccnc(S)n1.Cl` reads 5.09%; that for `COc1cc(S(=O)(=O)F)ccc1O`, 17.3%.

For the compound `C=CC(=O)N1CCN(C(=O)CC(F)(F)F)CC1`, the Inhibition % is 12.4%.

In the case of `Cc1cccc(NC(=O)NC2C(=O)OCC2(C)C)n1` (stereo not shown), the Inhibition % came out at 7.98%. The result for `O=C(CCl)c1ccc(F)c(Cl)c1` reads 99.2%; that for `O=C(O)C(S)c1ccccc1` (stereo not shown), 89.9%. For `CC1(C)OB(c2cccc3occc23)OC1(C)C`, the Inhibition % turned out to be 10.2%. On to `CN(CCc1nccs1)C(=O)c1cccnc1S`, for which the Inhibition % came to 5.89%. As for `CNC(=O)Cn1nc(-c2ccc(F)cc2)oc1=O`, the figure is 16.9%; as for `N#Cc1nc(C2CC2)n[nH]1`, 2.55%.
